Most compounds without a hit are left out; they make up all but 3.1% or so of the library.
RGS4 inh: Inhibitors of Regulator of G Protein Signaling (RGS) 4: qHTS; Regulator of G-protein signaling 4 (Homo sapiens), P49798; 390,000 compounds, 0.039% hits; Potency, µM (doses to about 114 µM), for inactives: at the top dose activity change, negative = inhibition, hits mostly inhibitors; Transcreener GDP fluorescence polarization, RGS4-accelerated GTP hydrolysis; active = well fitted inhibition curve with a large enough effect; inconclusive = small, poorly fitted or top-dose-only effect; inactive = no such curve, though single readings can be large or run the other way; also: potency is read from the fitted curve at half-maximal effect; % is scaled to controls: 0 for no effect and ±100 for the full control effect; nearly all actives have a fitted effect of over 75% in size
Target sequence (P49798 whole entry, looked up): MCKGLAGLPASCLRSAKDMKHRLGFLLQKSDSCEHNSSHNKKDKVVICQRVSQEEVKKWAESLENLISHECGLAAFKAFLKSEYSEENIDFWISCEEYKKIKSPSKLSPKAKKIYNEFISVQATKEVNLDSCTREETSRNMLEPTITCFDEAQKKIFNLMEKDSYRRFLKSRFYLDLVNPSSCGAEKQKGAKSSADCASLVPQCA
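MLSMR compounds (23 nl, pin-transferred) preincubated 10 min at room temperature with a 500nM (2x) first reagent, then RGS4 at 900nM (2x) plus Transcreener GDP mix added; fluorescence polarization (620/688 nm) read before and after 90 min at 30 °C.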
uPA generation: qHTS for Inhibitors of Cell Surface uPA Generation; Potency, µM (top dose mostly 38.3 µM), inactives show at the top dose activity change, negative = inhibition, actives largely listed as inhibitors; cell surface uPA generation assay, qHTS; AID 540303, 2011; 330,000 compounds, 0.31% hits; active = well fitted inhibition curve with a large enough effect; inconclusive = small, poorly fitted or top-dose-only effect; inactive = no such curve, though single readings can be large or run the other way; tested in mouse RAW 264.7 cells; also: potency is read from the fitted curve at half-maximal effect; % is scaled to controls: 0 for no effect and ±100 for the full control effect; nearly all actives have a fitted effect of over 55% in size
DRD3 antagonist: qHTS of D3 Dopamine Receptor Antagonist: qHTS; D(3) dopamine receptor (Homo sapiens), P35462; D3R cells, DiscoveRx beta-arrestin luminescence, antagonist mode; stronger effect = lower value; max response, negative = inhibition, %; 360,000 compounds, 2.5% hits; in the data active = max response below about -50%; inconclusive = no clear call, values can overlap the other calls; also: % is scaled to controls: 0 for no effect and ±100 for the full control effect
Target sequence (P35462 whole entry, looked up): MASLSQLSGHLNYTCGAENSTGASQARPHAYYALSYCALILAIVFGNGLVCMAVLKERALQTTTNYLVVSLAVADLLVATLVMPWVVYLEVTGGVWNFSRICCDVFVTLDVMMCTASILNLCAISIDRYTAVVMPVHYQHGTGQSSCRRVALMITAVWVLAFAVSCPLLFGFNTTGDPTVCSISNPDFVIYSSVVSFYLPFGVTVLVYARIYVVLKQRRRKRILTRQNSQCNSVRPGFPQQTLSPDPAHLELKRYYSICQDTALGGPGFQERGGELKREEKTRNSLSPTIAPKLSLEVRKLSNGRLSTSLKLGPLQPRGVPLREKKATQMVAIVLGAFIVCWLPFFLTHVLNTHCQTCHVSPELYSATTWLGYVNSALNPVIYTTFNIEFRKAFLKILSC
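Cells expressing the human receptor were seeded at 1500 cells/well, incubated overnight at 37 degrees C in 5% CO2, then exposed to library compounds with dopamine controls for 90 minutes at 37 degrees C before luminescent detection.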
DRD3 agonist: qHTS of D3 Dopamine Receptor Agonist: qHTS | D(3) dopamine receptor (Homo sapiens), P35462 | D3R DiscoveRx beta-arrestin cells, luminescence, 90 min | max activation, % | 410,000 compounds, 0.58% hits; in the data active = max activation above about 30%; also: 0% is about no effect
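Agonist mode: compounds and dopamine controls were applied to plated cells for 90 min at 37 degrees C after an overnight attachment at 1500 cells/well. Luminescent read-out followed 30 - 60 minutes at room temperature with DiscoveRx detection reagent.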
Starred values were filed as active, the others as inactive; ? = inconclusive; . = not tested or not shown; ! = not confirmed by another sample; [ ] = another dose, or the depositor's remark.

SMILES	RGS4 inh	uPA generation	DRD3 antagonist	DRD3 agonist
COc1ccc(CN(C)c2ccc(-c3nc(-c4ccc(OC)c(OC)c4)no3)cc2[N+](=O)[O-])cc1	0%	.	.	6
CCCc1cc(C(=O)NNC(=S)NCC2CCCO2)cs1 (configuration not stated)	-14%	10%	7	-13
COc1ccc(N(CC(=O)Nc2cccc(C(C)=O)c2)S(=O)(=O)c2ccccc2)c(OC)c1	3%	.	.	3
COc1ccccc1N1CCN(CCCNC(=O)C2CCCN(c3ncnc4c3nc3n4CCCCC3)C2)CC1 (configuration not stated)	-4%	6%	-104*	-20
COc1ccccc1C(c1nnnn1Cc1ccccc1)N1CCN(C2CCCC2)CC1 (configuration not stated)	-23%[11.4 µM]	0%	-58*	-7
O=C(CN1CCN(Cc2ccccc2)CC1)c1ccccc1	9%	0%	9	-11
C=CCNc1nc(NCc2ccccc2)c(C#N)c2c1CN(C)CC2	-52%	-6%	-66*	-6
Cc1ccc(C(=O)Nc2nnc(S(=O)(=O)N(C)Cc3ccc(Cl)cc3)s2)cc1	-10%	.	.	-3
Cc1ccc(-n2nc3c(c2NC(=O)c2cccs2)CS(=O)(=O)C3)cc1C	-41%	-14%	-66*	-13
Cc1ccc2nc(/C(C#N)=C\c3ccc(N4CCCCC4)c([N+](=O)[O-])c3)[nH]c2c1	30%	-14%	-70*	-36
CCc1ccc(S(=O)(=O)Nc2ccc3c(c2)n(C)c(=O)c(=O)n3C)cc1	-2%	.	.	6
CCCCN(C)C(=O)c1[nH]c(C(F)(F)F)nc1-c1ccccc1	.	.	0	-2
COc1ccc(/C=C2\CN(Cc3ccccc3)C/C(=C\c3ccc(OC)c(O)c3)C2=O)cc1O	-15%	-18%	-53*	-16
O=C1COc2ccc(-c3csc(=Nc4ccc(OC(F)F)cc4)n3CC3CCCO3)cc2N1 (configuration not stated)	-7%	.	-27	-19
c1ccc(CNCC2COc3ccccc3O2)cc1 (configuration not stated)	26%	3%	0	19
CN1CCc2c(sc3c2C(=O)NC(c2cn(Cc4ccccc4)c4ccccc24)N3)C1 (configuration not stated)	-43%	8%	-75*	-11
COc1ccc(C(=O)Nc2cc3c(cc2N2CCCCC2)n(C)c(=O)n3C)cc1OC	-24%	-3%	24	32*
C[C@H](NC(=O)c1[nH]cnc1C(=O)Nc1ccc(CNC(=O)OC(C)(C)C)cc1)C(=O)OC(C)(C)C	?	-15%	97	39*
CCOc1[nH]n(-c2ccccc2)c(=O)c1C=Nc1ccccc1	-29%	6.3µM*	14	1
Nc1cc(=O)nc(SCC(=O)Nc2ccc(F)cc2)n1CCc1ccccc1	-10%	.	.	3
COc1ccccc1-c1cc(C(F)(F)F)nc(S(=O)(=O)CCCC(=O)NCc2ccc(F)cc2)n1	-33%	-5%	-67*	-9
O=C(NCCc1ccccc1)C(=O)NCC(c1cccnc1)N1CCN(c2ccccc2F)CC1 (configuration not stated)	23%	.	.	6
CCc1nnc(NS(=O)(=O)c2ccc(NC(=S)Nc3ccc(F)cc3)cc2)s1	-12%	5%	-5	-11
CC(C)NCCCOc1ccc(Cl)cc1Br	25%	9%	-73*	3
O=C(Cn1ncc2c3ccccc3n(Cc3ccccc3)c2c1=O)NCCCN1CCCCC1	-14%	.	.	-10
SMILES	RGS4 inh	uPA generation	DRD3 antagonist	DRD3 agonist
CC(=O)Nc1ccc(-c2nnc3n(Cc4ccc(C)cc4)c(=O)c4ccccc4n23)cc1	-20%	.	.	-1
O=C(NC(=C(Cl)Cl)S(=O)(=O)c1ccc(Cl)cc1)c1ccccc1	-3%	8.9µM*	?	-16
CCOC(=O)c1cc(-c2ccc(F)cc2)n(CCC(=O)NCc2ccccc2OC)c1C	20%	.	.	-23
COc1ccc(-n2nnnc2C(c2cccc(OC)c2OC)N2CCN(C/C=C/c3ccccc3)CC2)cc1 (configuration not stated)	.	.	-86*	-9
COc1ccccc1C(=O)N1CCC(N2CCN(c3ccccc3)CC2)CC1	0%	-1%	-19	53*
COc1cnc(-c2ccccn2)nc1Sc1c(Cl)cccc1Cl	13%	.	-65*	-9
NCCCN(Cc1ccccc1)c1ccc(Br)cn1	6%	.	.	.
O=S(=O)(c1ccc(F)cc1)N1CCC(N2CCCCCC2)CC1	23%	0%	-50*	-7
O=C(CN1CCC2(CC1)OCCO2)c1ccc2cc[nH]c2c1	26%	1%	-20	-11
C[C@H](CO)N1C[C@H](C)[C@H](CN(C)Cc2cccc(O)c2)OCc2ccccc2-c2c(n(C)c3ccccc23)C1=O	.	.	24	45*
O=C(CNC(=O)c1nc[nH]c1C(=O)N1CCc2ccccc2C1)OCc1ccccc1	?	-19%	54	40*
Cc1c(Cl)cccc1NC(=O)c1cc(-c2cccs2)on1	0%	.	.	1
CCCc1nnc(NC(=O)c2nc(S(=O)(=O)Cc3cccc(C)c3)ncc2Cl)s1	-42%	?	-68*	-8
CCOc1ccc(C(=O)Nc2ccc3c(c2)CCCN3S(=O)(=O)c2ccc(C)cc2)cc1	-11%	.	.	-1
O=C(CC(NS(=O)(=O)c1ccc(Cl)cc1)c1ccco1)N1CCc2ccccc21 (configuration not stated)	5%	-3%	-69*	-3
CCNC(=O)C1(C)CCCN(CCOc2ccc(OC)cc2)C1 (configuration not stated)	.	.	-21	-3
Cc1nc2cc(Oc3nc(NCCN(C)C)nc4ccsc34)ccc2s1	.	.	-59*	-15
O=C(O)Cn1c(SCc2cccc3ccccc23)nc2ccccc21	12%	0%	?	1
O=C(Nc1ccccc1F)c1ccc([N+](=O)[O-])s1	2%	.	-5	3
COc1cc2nc(SCc3ccc(Cl)cc3)n3nc(CCn4nc(C)cc4C)nc3c2cc1OC	-1%	.	.	-4
Cc1cccc(C)c1NC(=O)c1ccc2sc([C@H]3C[C@H](O)[C@@H](CO)O3)nc2c1	.	.	-25	-6
CC1CCN(CC(O)CN2c3ccccc3Sc3ccccc32)CC1 (configuration not stated)	28%	-1%	-103*	1
OC1(c2ccc(Cl)cc2)CCN(Cc2cn[nH]c2-c2ccccc2)CC1	-11%	3%	-98*	-12
CCOC(=O)c1cccc(NC(=O)CCn2nc(C)c3c(C)n(-c4ccccc4)nc3c2=O)c1	-9%	.	.	-8
